KinaseGlo FLuc: blocks Kinase-Glo luciferase, a counter-screen artifact; Q27757; Kinase-Glo luciferase, ATP luminescence, 8 min; Potency, µM (series often up to 38.3 µM), inactives show top-dose activity change, negative = inhibition, actives largely listed as inhibitors; hit rate 0.28% among 200,000; AID 1379; also: % is scaled to controls: 0 for no effect and ±100 for the full control effect; nearly all actives have a fitted effect of over 60% in size
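Inhibition of Kinase-Glo luciferase light generation was assessed at 10 uM ATP in pH 7.2 imidazole buffer, with luminescence measured after eight minutes at ambient temperature.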
FLuc modulator: counter-screen for miR-21 project: firefly luciferase inhibitors or activators; hit rate 6.9% among 360,000; P08659; Potency, µM (doses to about 57.5 µM), without a hit: top-dose activity change, negative = inhibition, actives largely listed as inhibitors; purified FLuc, Km substrates, luminescence inhibition;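 also: plate controls were vehicle for no effect and reference inhibitor for full effect; nearly all actives have a fitted effect of over 55% in size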
Target sequence (P08659 whole entry, looked up): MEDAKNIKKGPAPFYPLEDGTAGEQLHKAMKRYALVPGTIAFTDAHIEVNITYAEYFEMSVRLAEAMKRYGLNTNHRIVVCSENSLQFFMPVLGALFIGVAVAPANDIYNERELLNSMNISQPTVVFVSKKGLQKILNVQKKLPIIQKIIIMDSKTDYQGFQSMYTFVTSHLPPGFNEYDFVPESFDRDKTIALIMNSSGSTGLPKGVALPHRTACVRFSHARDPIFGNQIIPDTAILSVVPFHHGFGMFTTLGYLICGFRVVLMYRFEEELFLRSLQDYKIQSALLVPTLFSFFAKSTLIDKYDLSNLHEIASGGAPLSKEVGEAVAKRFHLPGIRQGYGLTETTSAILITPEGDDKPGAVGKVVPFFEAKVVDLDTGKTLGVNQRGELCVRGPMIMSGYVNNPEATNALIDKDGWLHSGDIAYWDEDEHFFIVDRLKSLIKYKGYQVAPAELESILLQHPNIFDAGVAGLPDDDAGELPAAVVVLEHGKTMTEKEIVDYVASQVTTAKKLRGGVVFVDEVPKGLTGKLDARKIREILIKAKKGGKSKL
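Purified P. pyralis luciferase, 10 nM final, with Km-level 10 uM D-luciferin and 10 uM ATP in 50 mM Tris acetate pH 7.5, 10 mM Mg acetate, 0.01% Tween-20, 0.05% BSA; 6-point qHTS titration about 60 µM downward; luminescence read.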
NPC1 promoter act: activators of NPC1 promoter | Huh7 NPC1 promoter luciferase reporter, 24 h | Potency, µM (doses to about 9.22 µM), for inactives: top-dose activation, actives largely listed as activators | hit rate 2.4% among 320,000 | AID 485313; also: % of control where 0% means no effect; nearly all actives have a fitted effect of over 60% in size
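Quantitative HTS used a cell-based reporter: Huh7 cells stably bearing the NPC1 promoter upstream of luciferase were treated with compounds for 24 h, and promoter activation was read as luminescence.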
SMN2 splice up: enhancers of SMN2 splice variant expression | AID 1458 | Potency, µM (titrated, usually from 46.1 µM), without a hit: at the top dose activity change, positive = activation, hits mostly activators | HEK293 SMN2-luciferase splicing reporter, luminescence, 30-36 h | hit rate 2.8% among 210,000; also: % of control where 0% means no effect; nearly all actives have a fitted effect of over 55% in size
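HEK293 cells carry an SMN2 […]–luciferase reporter in which exon 7 inclusion puts luciferase in frame. Cells were plated 10-12 h before compound addition, then incubated 30-36 h at 37C. ONE-Glo luminescence was read; sodium butyrate at 4.5 mM final served as control.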
ELG1 genotoxic: genotoxicity induction in ELG1-luciferase HEK293T cells; HEK293T ELG1-luciferase reporter, luminescence, 16 h; Potency, µM (series often up to 46 µM), for the others: at the top dose activity change, positive = activation, hits mostly activators; hit rate 1.3% among 330,000; AID 504466; also: % of control where 0% means no effect; nearly all actives have a fitted effect of over 60% in size
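ELG1-luciferase HEK293T cells, 2,000/well; compound pinned in; 16 hr, 37 °C, 5% CO2; ONE-Glo, 30 min RT; luminescence on CCD imager.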
Rab9 prom act: activators of Rab9 promoter. Potency, µM (top dose mostly 9.22 µM), inactives show top-dose activation, negative = inhibition, most hits filed as activators. AID 485297. Huh7 Rab9 promoter-luciferase reporter, luminescence, 24 h. hit rate 2.8% among 320,000; also: % of control where 0% means no effect; nearly all actives have a fitted effect of over 60% in size
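Using Huh7 cells stably transfected with Rab9 promoter–luciferase, compounds were incubated 24 h at 37 °C, 5% CO2; luciferase luminescence was read 10 min after reagent addition.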
* marks the source's active call; other numbers are inactive results; u = inconclusive; x = no result given; [ ] = dose if it differs, or a comment. An excerpt weighted towards active compounds, which were near 7.5% of everything screened. Calls follow the shape of the dose curve; as a rule, active = well fitted curve in the direction sought with a large enough effect; inconclusive = small, poorly fitted or top-dose-only effect, or another doubt; inactive = no such curve, though single readings can be large; an effect the other way counts as inactive or inconclusive. Potency is read from the fitted curve at half-maximal effect.

SMILES	KinaseGlo FLuc	FLuc modulator	NPC1 promoter act	SMN2 splice up	ELG1 genotoxic	Rab9 prom act
O=C(NCC1CCCO1)c1c[nH]c2ccc(S(=O)(=O)Nc3ccc(F)cc3F)cc2c1=O (stereo not given)	x	u	x	2%	x	x
COc1ccc(NC(=O)c2ccc3c(=O)n4c(nc3c2)CCCCC4)cc1	x	27µM*	0%	x	-4%	-2%
Nc1nc2ccc(NC(=O)c3ccco3)cc2s1	x	15µM*	u	x	u	u
Nc1[nH]c(=S)[nH]c(=O)c1N=Nc1c(Br)cc(S(N)(=O)=O)cc1Br	-2%[7.66 µM]	x	x	-3%[9.22 µM]	x	x
O=C(Nc1ccc2c(c1)OCCO2)c1ccc(Cl)cc1Cl	x	1.2µM*	0.45µM*	x	u	0.28µM*
O=c1nc(Nc2cccc(Cl)c2)oc2cc(Cl)oc(=O)c12	x	13µM*	18%	x	6%	-2%
O=C(Nc1ccccc1)ON=C1CCCC1	-19%	24µM*	26%	20µM*	u	u
O=C(CN1C(=O)c2ccccc2S1(=O)=O)Nc1cccc(S(=O)(=O)N2CCCCC2)c1	x	x	x	x	-3%	x
Cc1cccc(C(=O)N/N=C/c2ccccn2)c1	-2%	19µM*	u	2µM*	u	3.5µM*
O=C(NC1=NCCS1)c1cc(-c2cccnc2)nc2ccccc12	-3%	u	-1%	-11%	-3%	5%
O=S(=O)(c1ccc(N2CCOCC2)c(Cl)c1)N1CCOCC1	x	-2%	-1%	x	-1%	-3%
CCOC(=O)N1CCN(CC(=O)Nc2nc3ccccc3s2)CC1	x	0%	-5%	x	-4%	0%
CCc1ccc(-c2ccc(C(=O)O)cc2)nc1	-6%	8.5µM*	u	u	10%	3.5µM*
CC(=O)Nc1nc(C)c(-c2csc(Nc3cccc(C(C)=O)c3)n2)s1	x	u	-20%	x	0%	0.71µM*
CC1CCCCN1C(=O)Cn1c(=O)n(-c2ccc(Cl)cc2)c(=O)c2c3c(sc21)CCC3 (stereo not given)	x	-10%	x	-3%	x	x
CN1CCN(C(=O)Cn2c(-c3cccs3)cc3cc(Cl)ccc32)CC1	x	-6%	x	x	x	x
COc1ccc(C(=O)NCC(=O)OCC(=O)Nc2cc([N+](=O)[O-])ccc2F)cc1	-3%	24µM*	-2%	-1%	12%	1%
CCCSc1ncnc2c1oc1ccccc12	-3%	15µM*	3%	-2%	17%	16%
COc1ccc(C(=O)O)cc1S(=O)(=O)Nc1cccc(C(F)(F)F)c1	3%	0%	-2%	8%	-1%	-6%
CCn1c(=O)c2sccc2n2c(CCCC(=O)Nc3ccc(Oc4ccccc4)cc3)nnc12	x	-19%	x	x	x	x
CCCCCOc1ccc(CN2CCOCC2)cc1Cl	-3%	6.7µM*	3.2µM*	u	14µM*	3.5µM*
COc1ccc(-c2cc(C(=O)N3CCN(c4ccccc4)CC3)c3ccccc3n2)cc1OC	-7%	15µM*	-3%	25%	-15%	-2%
COc1ccccc1CNC(=O)c1cc2c(=O)oc3ccc(C)cc3c2s1	x	-1%	x	-4%	x	x
Oc1[nH]c2ccccc2c1C=Nc1ccc2c(c1)OCCO2	x	0.85µM*	u	x	u	1.4µM*
O=C1CCCC2=C1C(c1ccc(O)cc1)c1c(ccc3ccccc13)N2 (stereo not given)	4%	-13%	-5%	8%	3%	1%
SMILES	KinaseGlo FLuc	FLuc modulator	NPC1 promoter act	SMN2 splice up	ELG1 genotoxic	Rab9 prom act
O=C1c2[nH]nc(-c3ccccc3O)c2C(c2cccc(Br)c2)N1Cc1ccncc1 (stereo not given)	x	-2%	x	-17%	x	x
Cc1cc(O)ccc1Nc1nc(-c2sc(N)nc2C)cs1	-5%	u	1%	-7%	1%	-8%
O=C(N/N=C/c1cc([N+](=O)[O-])ccc1O)C12CC3CC(CC(C3)C1)C2	3%	u	1%	-93%	5%	-6%
CCc1ccc(S(=O)(=O)/N=C2\C=C(NS(=O)(=O)c3ccccc3)C(=O)c3ccccc32)cc1	x	15µM*	22%	x	u	14%
CCCOC(=O)c1ccc(NC(=O)c2ccoc2C)cc1	u	9.5µM*	3.2µM*	u	15%	1.6µM*
CCc1ccccc1-n1c2c(cc(-c3nc(-c4ccc(Cl)cc4)cs3)c1=O)C(=O)CC(C)(C)C2	x	-8%	x	1%	x	x

Screening data from PubChem.
